Unmarked numbers belong to inactive results. Records with an inconclusive call do not appear. Where a call stands in place of a potency, no number is given. Active and inactive are the calls of the source. Unless noted, the call rests on the fitted dose curve; in most records, active means well fitted curve in the direction sought with a large enough effect in the repeat runs; inconclusive means weak or mixed curves; inactive means no such curve, though single readings can be large; an effect the other way counts as inactive or inconclusive.
Tests used:
[1] = qHTS assay to identify small molecule agonists of the androgen receptor (AR) signaling pathway in the presence of an antagonist - cell viability counter screen (AID 1259379); further: nearly all actives have a fitted effect of over 25% in size; further: potency means the concentration at half of the fitted maximal effect
Procedure, shortened: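 MDA-kb2 human breast carcinoma cells (stable MMTV-luciferase, AR/GR responsive) were seeded 3,000 cells/well, pre-incubated 5 hr at 37C without CO2, then given 3.0uM nilutamide and compounds at 15 concentrations for 16 hr. Viability was read by CellTiter-Fluor fluorescence.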

[2] = qHTS assay to identify small molecule antagonists of the estrogen receptor beta (ER-beta) signaling pathway - cell viability counter screen (AID 1259382); further: nearly all actives have a fitted effect of over 55% in size; further: potency means the concentration at half of the fitted maximal effect
Procedure, shortened: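 ER-beta-UAS-bla HEK293T cells (2,000/well, 2% charcoal-stripped FBS) were pre-incubated 6 hr at 37C, then given compound plus 1nM final 17-beta-estradiol for 16 hr. Viability was read in the same wells by CellTiter-Glo luminescence after 30 min at room temperature.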

[3] = target: Estrogen receptor (Homo sapiens) (UniProt P03372); assay: qHTS assay to identify small molecule agonists of the estrogen receptor alpha (ER-alpha) signaling pathway in the presence of an antagonist (AID 1259383; calls by dose curve; further: top concentration of the series differs between compounds; nearly all actives have a fitted effect of over 15% in size)
Sequence of Estrogen receptor (Homo sapiens) (P03372 whole entry, looked up): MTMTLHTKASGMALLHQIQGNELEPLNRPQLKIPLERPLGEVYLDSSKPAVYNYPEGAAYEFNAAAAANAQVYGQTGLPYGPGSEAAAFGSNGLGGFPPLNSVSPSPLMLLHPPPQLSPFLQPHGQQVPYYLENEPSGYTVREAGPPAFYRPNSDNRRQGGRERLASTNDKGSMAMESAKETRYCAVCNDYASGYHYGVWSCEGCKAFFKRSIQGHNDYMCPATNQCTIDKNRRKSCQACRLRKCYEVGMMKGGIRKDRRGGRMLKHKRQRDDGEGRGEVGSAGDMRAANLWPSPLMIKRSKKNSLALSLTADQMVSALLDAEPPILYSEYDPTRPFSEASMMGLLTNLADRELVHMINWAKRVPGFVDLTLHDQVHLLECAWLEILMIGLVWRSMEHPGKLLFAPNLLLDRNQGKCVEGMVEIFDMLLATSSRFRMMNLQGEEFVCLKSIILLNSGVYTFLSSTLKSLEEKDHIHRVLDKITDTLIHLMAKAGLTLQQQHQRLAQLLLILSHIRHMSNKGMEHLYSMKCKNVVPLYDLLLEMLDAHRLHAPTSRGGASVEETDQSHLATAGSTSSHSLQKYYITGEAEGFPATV
Procedure, shortened: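 VM7Luc4E2 cells (endogenous full-length ER-alpha, 4×ERE-luciferase) were precultured 5 days in phenol red-free medium with 10% charcoal-stripped FBS, given 10.0nM ICI-182,780 (final), then treated with compounds at 15 concentrations for 22hr at 37C; luminescence read with ONE-Glo.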

[4] = qHTS assay to identify small molecule agonists of the estrogen receptor alpha (ER-alpha) signaling pathway in the presence of an antagonist - cell viability counter screen (AID 1259386);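 further: cells exposed to compounds for 22 h at 37 °C before the viability read; nearly all actives have a fitted effect of over 30% in size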; further: potency means the concentration at half of the fitted maximal effect
Procedure, shortened: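 VM7Luc4E2 cells (endogenous full-length ER-alpha, 4×ERE-luciferase) were held 5 days in phenol red-free medium with 10% charcoal-stripped FBS, plated, then given 10.0nM ICI-182,780 and compounds at 15 concentrations for 22hr at 37C; viability read by CellTiter-Fluor fluorescence.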

[5] = target: Progesterone receptor (Homo sapiens) (UniProt P06401); assay: qHTS assay to identify small molecule agonists of the progesterone receptor (PR) signaling pathway (AID 1346784; calls by dose curve; further: nearly all actives have a fitted effect of over 30% in size)
Sequence of Progesterone receptor (Homo sapiens) (P06401 whole entry, looked up): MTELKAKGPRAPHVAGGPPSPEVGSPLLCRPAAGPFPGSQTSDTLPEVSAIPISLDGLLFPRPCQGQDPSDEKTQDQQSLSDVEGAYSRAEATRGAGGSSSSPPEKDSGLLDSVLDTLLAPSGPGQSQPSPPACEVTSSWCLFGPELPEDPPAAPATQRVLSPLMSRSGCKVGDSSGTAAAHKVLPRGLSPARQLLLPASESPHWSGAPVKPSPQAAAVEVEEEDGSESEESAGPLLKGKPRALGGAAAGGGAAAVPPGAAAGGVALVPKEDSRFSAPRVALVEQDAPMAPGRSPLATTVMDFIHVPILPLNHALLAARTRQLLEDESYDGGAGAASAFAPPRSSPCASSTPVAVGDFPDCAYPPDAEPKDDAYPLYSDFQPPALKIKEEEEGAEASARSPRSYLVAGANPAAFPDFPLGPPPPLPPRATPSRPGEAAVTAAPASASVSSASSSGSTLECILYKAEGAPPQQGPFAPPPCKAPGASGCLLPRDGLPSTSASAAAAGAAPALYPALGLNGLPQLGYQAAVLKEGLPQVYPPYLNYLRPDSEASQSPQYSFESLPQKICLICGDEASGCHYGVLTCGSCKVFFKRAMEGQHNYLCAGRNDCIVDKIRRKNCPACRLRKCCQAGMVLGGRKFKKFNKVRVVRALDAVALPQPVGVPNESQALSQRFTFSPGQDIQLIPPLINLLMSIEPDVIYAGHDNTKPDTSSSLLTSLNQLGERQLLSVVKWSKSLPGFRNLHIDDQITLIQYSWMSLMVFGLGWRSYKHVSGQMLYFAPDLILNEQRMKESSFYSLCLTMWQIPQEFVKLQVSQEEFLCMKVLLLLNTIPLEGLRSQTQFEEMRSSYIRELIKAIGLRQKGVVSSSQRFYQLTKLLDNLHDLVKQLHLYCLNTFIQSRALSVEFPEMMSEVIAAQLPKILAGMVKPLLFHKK
Procedure, shortened: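 PR-UAS-bla HEK 293T cells carrying a UAS-driven beta-lactamase reporter were seeded in medium with 2% charcoal-stripped FBS, preincubated 6 hr at 37C, then exposed to compounds in DMSO for 16 hr; agonism was read by LiveBLAzer B/G FRET fluorescence.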

[6] = target: Progesterone receptor (Homo sapiens) (UniProt P06401); assay: qHTS assay to identify small molecule antagonists of the progesterone receptor (PR) signaling pathway (AID 1346795; active means well fitted inhibition curve with a large enough effect in the signal ratio in the repeat runs, not every such curve was filed as active; the % refers to the signal ratio; further: potency means the concentration at half of the fitted maximal effect)
Procedure, shortened: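 PR-UAS-bla HEK293T cells carrying a UAS-driven beta-lactamase reporter were plated in medium with 2% charcoal-stripped FBS and rested 6 hr at 37C. Compounds were added with 1 nM R5020 (final) for 16 hr, then FRET substrate loaded 2 hr at room temperature.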

[7] = qHTS assay to identify small molecule antagonists of the TGF-beta/Smad signaling pathway - cell viability counter screen (AID 1346824); further: nearly all actives have a fitted effect of over 50% in size; further: potency means the concentration at half of the fitted maximal effect
Procedure, shortened: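 SBE-bla HEK 293T cells were plated overnight at 37 C, then given compounds in DMSO plus TGF-beta1 (added as 0.25 ng/mL solution) for 5 hr. After the bla read, CellTiter-Glo was added to the same wells and luminescence read after 30 min at room temperature.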

[8] = qHTS assay to identify small molecule agonists of the TGF-beta/Smad signaling pathway - cell viability counter screen (AID 1346829); further: nearly all actives have a fitted effect of over 45% in size; further: potency means the concentration at half of the fitted maximal effect
Procedure, shortened: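 CellTiter-Glo luminescence readout; SBE-bla HEK 293T cells, overnight plating, compound 5 hr at 37 C/5% CO2, then bla substrate 2 hr RT, then CellTiter-Glo 30 min RT.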

[9] = Human pregnane X receptor (PXR) small molecule agonists, qHTS cell viability counter screen (AID 1346977); further: nearly all actives have a fitted effect of over 50% in size; further: potency means the concentration at half of the fitted maximal effect
Procedure, shortened: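 PXR-Luc HepG2 cells in medium with 5% charcoal-stripped FBS were pre-incubated 5hr, then exposed to compounds for 24hr at 37C. Viability was read in the same wells by CellTiter-Fluor fluorescence, reagent added after 23hr with a 1hr incubation.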

[10] = Caspase-3/7 induction in HepG2 cells by small molecules, qHTS assay (AID 1346978); further: nearly all actives have a fitted effect of over 15% in size; further: potency means the concentration at half of the fitted maximal effect
Procedure, shortened: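 Wild-type HepG2 cells (2,000/well) were settled 5 h at 37 C, 5% CO2, then exposed to compounds in DMSO for 17 h. Caspase-3/7 activity was read by luminescence 30 min after adding Caspase-Glo 3/7 reagent at room temperature.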

[11] = qHTS assay to identify small molecule agonists or antagonists of the thyroid stimulating hormone receptor (TSHR) signaling pathway - wild type cell line counter screen (AID 1259384; calls by dose curve)
Procedure, shortened: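 Wild-type HEK293 cells were plated 18 h at 37 C/5% CO2, pin-dosed with compound plus Ro20-1724 medium, held 30 min at room temperature, then given cAMP-d2 and anti-cAMP-cryptate; fluorescence was read after 1 h. Fifteen concentrations, triplicate.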

[12] = target: Thyrotropin receptor (Homo sapiens) (UniProt P16473); assay: qHTS assay to identify small molecule antagonists of the thyroid stimulating hormone receptor (TSHR) signaling pathway (AID 1259385; calls by dose curve; further: nearly all actives have a fitted effect of over 20% in size)
Sequence of Thyrotropin receptor (Homo sapiens) (P16473 whole entry, looked up): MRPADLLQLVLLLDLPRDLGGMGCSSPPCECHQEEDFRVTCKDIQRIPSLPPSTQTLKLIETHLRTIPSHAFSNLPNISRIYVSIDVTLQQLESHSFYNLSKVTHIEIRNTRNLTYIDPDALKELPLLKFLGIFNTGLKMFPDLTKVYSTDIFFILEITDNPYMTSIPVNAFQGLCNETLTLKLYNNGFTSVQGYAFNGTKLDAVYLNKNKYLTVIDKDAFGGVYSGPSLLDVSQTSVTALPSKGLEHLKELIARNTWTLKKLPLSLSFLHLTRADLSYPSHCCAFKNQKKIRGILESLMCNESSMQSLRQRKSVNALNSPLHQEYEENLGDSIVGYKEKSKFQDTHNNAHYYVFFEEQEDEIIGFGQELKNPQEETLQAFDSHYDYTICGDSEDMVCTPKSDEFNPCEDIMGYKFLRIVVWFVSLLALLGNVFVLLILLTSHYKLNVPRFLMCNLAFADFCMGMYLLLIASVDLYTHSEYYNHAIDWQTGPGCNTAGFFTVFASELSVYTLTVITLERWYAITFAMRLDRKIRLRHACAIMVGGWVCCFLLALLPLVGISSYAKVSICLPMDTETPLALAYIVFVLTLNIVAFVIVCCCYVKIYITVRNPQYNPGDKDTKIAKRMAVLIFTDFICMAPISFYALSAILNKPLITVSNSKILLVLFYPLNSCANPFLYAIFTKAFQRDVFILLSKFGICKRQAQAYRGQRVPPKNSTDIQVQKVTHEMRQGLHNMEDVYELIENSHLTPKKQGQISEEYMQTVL
Procedure, shortened: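 TSHR-HEK293 cells were plated and held 18 h at 37C/5% CO2, then given compound plus Ro20-1724 and stimulated with TSH at 1.5 ng/mL final. After 30 min at room temperature, cAMP was detected with cAMP-d2/anti-cAMP-cryptate (1 h) by fluorescence.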

[13] = qHTS assay to identify small molecule antagonists of the progesterone receptor (PR) signaling pathway - cell viability counter screen (AID 1346798); further: nearly all actives have a fitted effect of over 50% in size; further: potency means the concentration at half of the fitted maximal effect
Procedure, shortened: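 PR-UAS-bla HEK293T cells in medium with 2% charcoal-stripped FBS were treated with compounds plus R5020 for 16 hr at 37C. Cell viability was then read by CellTiter-Glo luminescence after 30 min at room temperature in the same wells.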

[14] = qHTS assay to identify small molecule agonists of the progesterone receptor (PR) signaling pathway - cell viability counter screen (AID 1346799; calls by dose curve; further: nearly all actives have a fitted effect of over 45% in size)
Procedure, shortened: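 PR-UAS-bla HEK293T cells, 3,000 per well in medium with 2% charcoal-stripped FBS, were preincubated 6 hr at 37C, then exposed to compounds for 16 hr; viability was read as CellTiter-Glo luminescence after 30 min at room temperature.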

[15] = target: Thyrotropin-releasing hormone receptor (Homo sapiens) (UniProt P34981); assay: qHTS assay to identify small molecule antagonists of the thyrotropin-releasing hormone receptor (TRHR) signaling pathway (AID 1346877; active means well fitted inhibition curve with a large enough effect in the repeat runs, not every such curve was filed as active; further: series mostly up to about 51 µM)
Sequence of Thyrotropin-releasing hormone receptor (Homo sapiens) (P34981 whole entry, looked up): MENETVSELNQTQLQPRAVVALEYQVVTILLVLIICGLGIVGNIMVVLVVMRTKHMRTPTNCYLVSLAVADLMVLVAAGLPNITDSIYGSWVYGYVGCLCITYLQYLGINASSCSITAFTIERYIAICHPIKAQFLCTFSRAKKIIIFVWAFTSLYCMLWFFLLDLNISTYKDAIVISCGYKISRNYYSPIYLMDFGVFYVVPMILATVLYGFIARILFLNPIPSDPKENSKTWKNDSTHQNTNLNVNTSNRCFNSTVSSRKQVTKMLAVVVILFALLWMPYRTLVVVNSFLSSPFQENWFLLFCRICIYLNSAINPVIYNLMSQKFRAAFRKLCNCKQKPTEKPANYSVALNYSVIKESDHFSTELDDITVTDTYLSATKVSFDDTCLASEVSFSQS
Procedure, shortened: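 TRHR-expressing HEK293 cells were seeded, cultured 18 h at 37 °C, then loaded with calcium dye for 2 h. Compounds were pre-incubated 5 min at room temperature before 1 nM TRH (final) was added, and kinetic fluorescence was recorded for 3 min.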

[16] = target: Thyrotropin-releasing hormone receptor (Homo sapiens) (UniProt P34981); assay: qHTS assay to identify small molecule agonists of the thyrotropin-releasing hormone receptor (TRHR) signaling pathway (AID 1346891; calls by dose curve; further: series mostly up to about 58 µM)
Procedure, shortened: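 TRHR-expressing HEK293 cells were plated 18 h at 37 °C/5% CO2, loaded with calcium dye 2 h at 37 °C, then given compound in DMSO; fluorescence was read kinetically for 3 min at 1 s intervals.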

[17] = target: Androgen receptor (Homo sapiens) (UniProt P10275); assay: qHTS assay to identify small molecule agonists of the androgen receptor (AR) signaling pathway in the presence of an antagonist (AID 1259381; calls by dose curve; further: nearly all actives have a fitted effect of over 15% in size)
Sequence of Androgen receptor (Homo sapiens) (P10275 whole entry, looked up): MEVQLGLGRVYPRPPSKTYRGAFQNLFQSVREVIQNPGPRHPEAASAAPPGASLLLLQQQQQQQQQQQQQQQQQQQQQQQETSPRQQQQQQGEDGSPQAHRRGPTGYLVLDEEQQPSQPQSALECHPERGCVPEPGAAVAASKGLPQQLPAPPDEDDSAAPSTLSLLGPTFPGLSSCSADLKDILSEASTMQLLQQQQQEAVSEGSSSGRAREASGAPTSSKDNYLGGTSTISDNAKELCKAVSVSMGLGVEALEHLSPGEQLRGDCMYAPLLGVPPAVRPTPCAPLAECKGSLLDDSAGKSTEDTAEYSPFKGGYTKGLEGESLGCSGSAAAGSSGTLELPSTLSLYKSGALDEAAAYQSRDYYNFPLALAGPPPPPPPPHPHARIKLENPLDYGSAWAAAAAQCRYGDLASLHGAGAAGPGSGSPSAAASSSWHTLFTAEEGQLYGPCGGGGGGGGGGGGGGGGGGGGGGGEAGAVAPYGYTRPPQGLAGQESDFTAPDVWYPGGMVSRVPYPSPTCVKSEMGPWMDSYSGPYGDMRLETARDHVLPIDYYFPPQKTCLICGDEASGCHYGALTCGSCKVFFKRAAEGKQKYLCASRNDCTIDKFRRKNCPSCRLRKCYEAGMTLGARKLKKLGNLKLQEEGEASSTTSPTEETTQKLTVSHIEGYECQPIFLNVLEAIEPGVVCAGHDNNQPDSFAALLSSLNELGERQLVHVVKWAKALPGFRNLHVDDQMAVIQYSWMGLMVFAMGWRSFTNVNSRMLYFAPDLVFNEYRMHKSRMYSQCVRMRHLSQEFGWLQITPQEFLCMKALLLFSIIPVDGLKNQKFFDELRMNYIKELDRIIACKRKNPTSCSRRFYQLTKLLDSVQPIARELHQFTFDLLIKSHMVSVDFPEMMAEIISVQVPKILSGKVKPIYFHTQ
Procedure, shortened: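 MDA-kb2 human breast carcinoma cells carrying an MMTV-luciferase reporter (AR- and GR-responsive) were treated with compounds at 15 concentrations plus 3.0uM final nilutamide for 16hr at 37C without CO2; luminescence was read after ONE-Glo addition.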

[18] = qHTS assay to identify small molecule agonists of the TGF-beta/Smad signaling pathway (AID 1346859; active means well fitted activation curve with a large enough effect in the signal ratio in the repeat runs, not every such curve was filed as active; the % refers to the signal ratio; further: series mostly up to about 77 µM)
Procedure, shortened: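 HEK 293T cells stably carrying a beta-lactamase reporter driven by the Smad binding element were seeded overnight, exposed to DMSO-dissolved compounds for 5 hr at 37 C, 5% CO2, then loaded with FRET substrate for 2 hr at room temperature.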

[19] = qHTS assay to identify small molecule agonists of the estrogen receptor beta (ER-beta) signaling pathway - cell viability counter screen (AID 1259380); further: potency means the concentration at half of the fitted maximal effect; nearly all actives have a fitted effect of over 30% in size
Procedure, shortened: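 ER-beta-UAS-bla HEK293T cells in medium with 2% charcoal-stripped FBS were preincubated 6 hr at 37C, dosed with compound in DMSO for 16 hr, then after the bla read, CellTiter-Glo was added for 30 min at room temperature; luminescence recorded.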

SMILES: O=C(Nc1ccc(Cl)c(Cl)c1)c1cc(Cl)cc(Cl)c1O
- Potency [1]: 6.86 µM (active)
- Potency [2]: 19.3 µM (active)
- Potency [3]: inactive
- Potency [4]: 7.7 µM (active)
- outcome [5]: inactive
- Potency [6]: 4.86 µM (active)
- Potency [7]: 19.5 µM (active)
- Potency [8]: 6.92 µM (active)
- Potency [9]: 4.86 µM (active)
- Potency [10]: inactive

SMILES: C1CC(COCC2CO2)CCC1COCC1CO1 (stereo not drawn)
- Potency [1]: inactive
- Potency [2]: inactive
- Potency [3]: inactive
- outcome [11]: inactive
- Potency [12]: inactive
- Potency [4]: inactive
- Potency [13]: inactive
- Potency [14]: inactive
- Potency [7]: inactive
- Potency [8]: inactive
- Potency [15]: inactive
- Potency [16]: inactive
- Potency [9]: inactive
- Potency [10]: inactive

SMILES: CC1CCCCN1CCCOC(=O)c1ccc(OC2CCCCC2)cc1 (stereo not drawn)
- Potency [1]: 26.6 µM (active)
- Potency [17]: inactive
- Potency [2]: inactive
- Potency [3]: inactive
- outcome [11]: inactive
- Potency [12]: inactive
- outcome [5]: inactive
- Potency [13]: inactive
- Potency [14]: inactive
- Potency [7]: inactive
- Potency [8]: inactive
- Potency [18]: inactive
- Potency [16]: inactive
- Potency [9]: inactive
- Potency [10]: inactive

SMILES: CC(C)(C)CC(C)(C)c1ccccc1O
- Potency [1]: inactive
- Potency [2]: 61.4 µM (active)
- outcome [11]: inactive
- Potency [12]: inactive
- Potency [4]: 61.4 µM (active)
- Potency [7]: 31.1 µM (active)
- Potency [8]: 49.2 µM (active)
- Potency [9]: 70.8 µM (active)
- Potency [10]: 48.8 µM (active)

SMILES: CCCSS/C(CCO)=C(\C)N(C=O)Cc1cnc(C)nc1N
- Potency [1]: inactive
- Potency [2]: inactive
- Potency [3]: inactive
- outcome [11]: inactive
- Potency [12]: inactive
- Potency [4]: inactive
- outcome [5]: inactive
- Potency [6]: inactive
- Potency [13]: inactive
- Potency [14]: inactive
- Potency [7]: inactive
- Potency [8]: inactive
- Potency [18]: inactive
- Potency [16]: inactive
- Potency [10]: inactive

SMILES: O=C(Oc1ccccc1)c1cccc(C(=O)Oc2ccccc2)c1
- Potency [1]: inactive
- Potency [2]: inactive
- outcome [11]: inactive
- Potency [12]: inactive
- Potency [4]: inactive
- Potency [6]: 25.7 µM (active)
- Potency [13]: 64.4 µM (active)
- Potency [8]: inactive
- Potency [15]: inactive
- Potency [16]: inactive
- Potency [9]: inactive
- Potency [10]: inactive

SMILES: CC(=O)OC(OC(C)=O)c1ccc([N+](=O)[O-])o1
- Potency [1]: 62.2 µM (active)
- Potency [19]: 62.2 µM (active)
- outcome [11]: inactive
- Potency [4]: 49.4 µM (active)
- Potency [9]: 49.4 µM (active)

SMILES: CC(C)N=C(N)/N=C(\N)Nc1ccc(Cl)cc1
- Potency [1]: inactive
- Potency [19]: 23.7 µM (active)
- Potency [3]: inactive
- Potency [4]: inactive
- outcome [5]: inactive
- Potency [13]: inactive
- Potency [14]: inactive
- Potency [7]: inactive
- Potency [8]: inactive
- Potency [18]: inactive
- Potency [15]: inactive
- Potency [16]: inactive
- Potency [10]: inactive
